Results reported in PubChem BioAssay AID939 (National Center for Advancing Translational Sciences (NCATS), 2007).
Records with an inconclusive call do not appear. The source made the active and inactive calls. Calls follow the shape of the dose curve; as a rule, active = well fitted activation curve with a large enough effect in the main read-out, with a control signal flat; inconclusive = small, poorly fitted or top-dose-only effect, or effect the other way, or a change in a side signal; inactive = no such curve, though single readings can be large or run the other way.

Experiments:
[1] = Confirmation Concentration-Response Assay for Agonists of the Thyroid Stimulating Hormone Receptor; conditions: HEK293 TSHR-CNG cells, membrane potential dye, cAMP; measured here: parental HEK293 counter-screen max; as to activation: % of control where 0% means no effect
In short: (§1)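 TSHR+CNG HEK293 cells plated 20–36 h; membrane potential dye + 100 uM RO 20-1724, 60 min RT; cpd 30 min; fluorescence em 590 nm, bottom read. Parental CNG cells counterscreen endogenous targets.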

[2] = target: Thyrotropin receptor (Homo sapiens) (UniProt P16473); assay: as above; conditions: HEK293 TSHR-CNG cells, membrane potential dye, cAMP; series mostly up to 25.6 µM
Sequence of Thyrotropin receptor (Homo sapiens) (P16473 whole entry, looked up): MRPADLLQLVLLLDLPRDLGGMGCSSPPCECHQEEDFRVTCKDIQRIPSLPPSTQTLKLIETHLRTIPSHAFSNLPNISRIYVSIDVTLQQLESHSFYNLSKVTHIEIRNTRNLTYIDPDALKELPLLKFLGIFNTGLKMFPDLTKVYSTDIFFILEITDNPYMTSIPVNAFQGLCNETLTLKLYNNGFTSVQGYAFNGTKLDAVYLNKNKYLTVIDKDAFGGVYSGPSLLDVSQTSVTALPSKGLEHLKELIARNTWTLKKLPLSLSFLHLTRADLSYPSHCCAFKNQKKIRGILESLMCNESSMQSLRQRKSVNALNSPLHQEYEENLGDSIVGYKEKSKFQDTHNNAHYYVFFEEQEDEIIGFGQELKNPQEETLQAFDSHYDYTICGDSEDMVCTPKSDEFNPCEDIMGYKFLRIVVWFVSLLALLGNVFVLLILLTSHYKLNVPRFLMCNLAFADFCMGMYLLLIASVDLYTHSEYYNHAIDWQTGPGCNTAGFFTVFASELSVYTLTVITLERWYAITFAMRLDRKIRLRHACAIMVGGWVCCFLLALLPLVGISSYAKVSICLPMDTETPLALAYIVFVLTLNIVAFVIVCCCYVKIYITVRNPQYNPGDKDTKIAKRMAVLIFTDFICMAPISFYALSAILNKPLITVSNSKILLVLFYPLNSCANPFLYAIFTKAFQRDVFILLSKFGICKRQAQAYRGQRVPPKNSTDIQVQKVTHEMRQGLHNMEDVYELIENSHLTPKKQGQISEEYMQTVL
In short: as §1
Potency is read from the fitted curve at half-maximal effect.

O=C1C2C3CCCC3=C3CCCC3C2C(=O)N1c1ccc(Cl)cc1 (stereo not given)
max response [1]: -8.66%
Potency [2]: 1.58 µM (active)

O=S1(=O)N=C(Oc2ccccc2)c2ccccc21
max response [1]: -6.77%
Potency [2]: inactive

COc1cccc(C2CC(c3ccccc3OC)n3nc(N)nc3N2)c1 (stereo not given)
max response [1]: 6.01%
Potency [2]: inactive

COc1ccc(C(=O)N(Cc2ccco2)Cc2cccs2)c(O)c1
max response [1]: -7.34%
Potency [2]: 1 µM (active)

NC(=O)c1nsc(C(=O)N(CC(=O)NCc2ccc3c(c2)OCO3)C2CCCC2)c1N
max response [1]: 7.46%
Potency [2]: 12.6 µM (active)

COc1cccc(C(c2nnnn2Cc2ccccc2)N2CCN(C(=O)c3ccco3)CC2)c1OC (stereo not given)
max response [1]: -3.51%
Potency [2]: inactive

CC(C)CC(=O)Nc1cccc(-c2cn3ccsc3n2)c1
max response [1]: -8.65%
Potency [2]: inactive

CC1(C)c2ccccc2N2CCC(=O)NC21/C=C/c1ccco1 (stereo not given)
max response [1]: 13.4%
Potency [2]: 6.31 µM (active)

CCOc1ccc(N(C(C)C(=O)Nc2ccc(OC)cc2)S(C)(=O)=O)cc1 (stereo not given)
max response [1]: -4.4%
Potency [2]: inactive

Cc1ccc(-n2nc(-c3ccc(N)cc3)cc2N)cc1
max response [1]: -8.96%
Potency [2]: inactive

NC(=O)c1nsc(C(=O)N(CC(=O)NCc2ccc3c(c2)OCO3)C2CCCCC2)c1N
max response [1]: 8.82%
Potency [2]: 1.26 µM (active)

Oc1ccccc1-c1cc(C(F)(F)C(F)F)nc(-c2ccccc2)n1
max response [1]: 3.44%
Potency [2]: 7.94 µM (active)

COC(=O)c1cc(NC2c3ccccc3C(=O)N2c2cccnc2)cc(C(=O)OC)c1 (stereo not given)
max response [1]: 17.7%
Potency [2]: 12.6 µM (active)

CCOc1ccc(N(CC(=O)NC(C)(C)C)S(=O)(=O)c2c(C)noc2C)cc1
max response [1]: 6.91%
Potency [2]: inactive

Cc1ccccc1NC(=O)N1C2CCCC1CC(NC(=O)C1CC1)C2 (stereo not given)
max response [1]: 20.1%
Potency [2]: inactive
